Measurements published in PubChem BioAssay (NCI).
Compounds without any hit were thinned out: in the full panel of roughly 83,000, 20% have a hit.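 48-hour exposure, single concentration, 96-well plates; percent growth endpoint where 0 means no net growth. Active: below 10.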 Unmarked numbers belong to inactive results.

Each compound was assayed on MDA-MB-468 breast (assay: NCI-60 one-dose screen, 48 h (100 = growth as untreated, 0 = no growth, -100 = all killed)). Settings: 10 µM unless noted.

Row | Structure (SMILES) | growth [%]
1 | CCOCC(=O)C(C#N)c1ccc(Cl)c(Cl)c1 (stereo not drawn) | 90.9
2 | c1cc(NCCc2ccncc2)nc(-n2cnc3ccccc32)c1 | 95
3 | O=[N+]([O-])c1ccc(O)cc1Br | 106
